This passage reports growth results from PubChem BioAssay (NCI).

The panel holds about 83,000 compounds, 20% with a hit somewhere; the sample as a whole holds those more often.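 Plates (96-well) were seeded with cells, treated with compound at one concentration, and incubated for 48 hours before percent growth was determined.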 A number with no mark means an inactive call. The source made the active and inactive calls. The calls were made as follows: active = growth percent below 10; inactive = the rest.

Among the test systems are HCT-15 colon; HT29 colon; SNB-75 CNS; U251 CNS; PC-3 prostate; SK-MEL-5 melanoma; UACC-62 melanoma; LOX IMVI melanoma; SK-MEL-28 melanoma; SK-MEL-2 melanoma; EKVX NSCLC; SN12C renal; UO-31 renal; TK-10 renal; ACHN renal; CAKI-1 renal; A498 renal; CCRF-CEM leukemia; MOLT-4 leukemia; SNB-19 CNS.
Assay in all cases: NCI-60 one-dose screen, 48 h (100 = growth as untreated, 0 = no growth, -100 = all killed)
What all share (conditions): 10 µM unless noted

With `OC(c1cc(-c2ccccc2)nc2ccc(Cl)cc12)C1CCCCN1` (configuration not stated), the growth was -12.3% (active) with HCT-15 colon; -3.87% (active) in the assay on HT29 colon; 61.9% in the assay with SNB-75 CNS; 21.5% in the assay with U251 CNS; 49.4% in the assay with PC-3 prostate; -5.63% (active) in the assay with SK-MEL-5 melanoma. Also, the growth in the assay on UACC-62 melanoma is -31.2% (active); with LOX IMVI melanoma, -83.2% (active); in the assay with SK-MEL-28 melanoma, -76.9% (active); in the assay on SK-MEL-2 melanoma, 89.2%; in the assay on EKVX NSCLC, 63%; in the assay on SN12C renal, 66.3%. Besides, the growth in the assay with UO-31 renal is 20.5%; with TK-10 renal, 71.3%; in the assay with ACHN renal, 22.1%; in the assay with CAKI-1 renal it was 34.3%; in the assay on A498 renal, 64.6%; in the assay with CCRF-CEM leukemia, 64.6%. For the same molecule, in the assay with MOLT-4 leukemia, the growth is 27.5%.

As to `O=C1Nc2ccccc2C12CC(c1ccccc1)=NN2` (configuration not stated), the growth with HCT-15 colon is 33%; in the assay with HT29 colon, 8.14% (active); in the assay with SNB-75 CNS, 38.4%; in the assay with SNB-19 CNS it was 68.7%; with PC-3 prostate, 48.2%; with SK-MEL-5 melanoma, 30.5%. The growth was 46.7% in the assay with UACC-62 melanoma; 48.4% in the assay with LOX IMVI melanoma; 56.8% in the assay on SK-MEL-28 melanoma; 68.6% in the assay with SN12C renal; 57.6% in the assay on UO-31 renal; 59.3% in the assay with ACHN renal. Also, the growth in the assay on CAKI-1 renal is 22.8%; in the assay on A498 renal it was 63.7%; in the assay with CCRF-CEM leukemia, 49.2%; with MOLT-4 leukemia it was 38.7%.

For the molecule `c1ccc(Sc2ncnc3ccccc23)cc1`, the growth with HCT-15 colon was 75.2%; in the assay on HT29 colon it was 88.2%; in the assay with SNB-75 CNS, 73.2%; with U251 CNS, 87.2%; with PC-3 prostate, 83.5%; in the assay on SK-MEL-5 melanoma, 66.1%. Besides, the growth is 66.2% in the assay on UACC-62 melanoma; 67.5% with LOX IMVI melanoma; 85.5% in the assay on SK-MEL-28 melanoma; 44.3% with SK-MEL-2 melanoma; 84.2% with EKVX NSCLC; 69% with SN12C renal. Moreover, the growth with UO-31 renal was 52.7%; in the assay on TK-10 renal it was 96.5%; in the assay with ACHN renal, 90.9%; in the assay on CAKI-1 renal it was 65.5%; with A498 renal, 82%; with CCRF-CEM leukemia, 48.5%. The growth in the assay on MOLT-4 leukemia was 38%.

Turning to `COc1ccc(-c2cc(-c3cccnc3)nc3sc4c(=O)n(-c5ccc(C)cc5)cnc4c23)cc1OC`, the growth in the assay with HCT-15 colon is 94.2%; in the assay with HT29 colon, 104%; in the assay with SNB-75 CNS it was 74.9%; in the assay on U251 CNS it was 103%; with PC-3 prostate, 91.2%; in the assay with SK-MEL-5 melanoma, 94.2%. In addition, the growth is 97.3% in the assay on UACC-62 melanoma; 97.9% with LOX IMVI melanoma; 89.3% with SK-MEL-28 melanoma; 108% in the assay on SK-MEL-2 melanoma; 86.4% with EKVX NSCLC; 92.2% with SN12C renal. The growth with UO-31 renal is 82%; with TK-10 renal it was 111%; in the assay with ACHN renal, 88.1%; in the assay on CAKI-1 renal, 76.3%; with A498 renal, 91%; in the assay on CCRF-CEM leukemia, 105%. In the assay with MOLT-4 leukemia, the growth was 97.4%.

Take `COCCCN=C(N)c1ccc(NC(=O)c2ccc(C(=O)Nc3ccc(C(N)=NCCCOC)cc3)cc2)cc1`: the growth in the assay on HCT-15 colon was 118%; with HT29 colon, 110%; in the assay on SNB-75 CNS it was 86.4%; in the assay on U251 CNS, 99.1%; with PC-3 prostate it was 125%; with SK-MEL-5 melanoma, 78.3%. In addition, the growth in the assay on UACC-62 melanoma was 91%; with LOX IMVI melanoma, 120%; with SK-MEL-28 melanoma it was 226%; in the assay with SK-MEL-2 melanoma it was 102%; in the assay on EKVX NSCLC it was 76.9%; in the assay on SN12C renal it was 95%. In addition, the growth with UO-31 renal was 96.6%; in the assay on TK-10 renal, 113%; in the assay on ACHN renal, 113%; in the assay on CAKI-1 renal, 95.2%; with A498 renal, 208%; in the assay with CCRF-CEM leukemia it was 108%. Further, in the assay on MOLT-4 leukemia, the growth was 85.9%.

For the molecule `O=C(/C=C\c1cccc([N+](=O)[O-])c1)c1ccccc1`, the growth is 21% with HCT-15 colon; 4.18% (active) with HT29 colon; 77.6% in the assay with SNB-75 CNS; 31.1% in the assay on U251 CNS; 40.7% in the assay on PC-3 prostate; 76.3% in the assay with SK-MEL-5 melanoma. Besides, the growth was 71.9% in the assay on UACC-62 melanoma; 3.66% (active) in the assay on LOX IMVI melanoma; 5.24% (active) in the assay on SK-MEL-28 melanoma; 100% in the assay on SK-MEL-2 melanoma; 96.9% in the assay on EKVX NSCLC; 97.2% with SN12C renal. The growth in the assay on UO-31 renal is -64.5% (active); with TK-10 renal, 68.1%; in the assay on ACHN renal, -50.1% (active); in the assay on CAKI-1 renal, 84.4%; in the assay with A498 renal, 91.4%; with CCRF-CEM leukemia it was -23.9% (active). Also, the growth in the assay on MOLT-4 leukemia is 18.9%.

Regarding `CC(=O)OC1Oc2cc(C)c(C)cc2-c2oc(=O)c(-c3cc4ccc(N(C)C)cc4oc3=O)cc21` (configuration not stated), the growth with HCT-15 colon was 100%; with HT29 colon, 100%; in the assay on SNB-75 CNS it was 69%; in the assay on U251 CNS it was 115%; with PC-3 prostate, 61.9%; in the assay with SK-MEL-5 melanoma it was 49.8%. Moreover, the growth in the assay with UACC-62 melanoma was 61.6%; with LOX IMVI melanoma, 101%; in the assay with SK-MEL-28 melanoma, 115%; in the assay with SK-MEL-2 melanoma, 92.4%; in the assay on EKVX NSCLC it was 41.5%; in the assay on SN12C renal it was 84.2%. Besides, the growth with UO-31 renal was 51.4%; with TK-10 renal it was 89.6%; in the assay on ACHN renal, 103%; with CAKI-1 renal, 65.4%; with A498 renal it was 57.8%; in the assay on CCRF-CEM leukemia, 54.9%. In addition, in the assay on MOLT-4 leukemia, the growth is -17.4% (active).

As to `CCc1ccccc1NC(=O)c1sc2nc3c(cc2c1N)C(=O)CCC3`, the growth in the assay on HCT-15 colon is 31.2%; in the assay on HT29 colon it was 8.59% (active); in the assay on SNB-75 CNS it was -15.4% (active); in the assay on SNB-19 CNS, 68.9%; with PC-3 prostate it was 18%; in the assay with SK-MEL-5 melanoma, 30.7%. For the same molecule, the growth was 34.3% in the assay with UACC-62 melanoma; 43.7% with SK-MEL-28 melanoma; 19.9% with SK-MEL-2 melanoma; 45.4% with SN12C renal; 44.5% in the assay with UO-31 renal; 54.7% with TK-10 renal. For the same molecule, the growth in the assay on ACHN renal was 58.4%; in the assay with CAKI-1 renal, 29.9%; in the assay on A498 renal, -9.7% (active); with CCRF-CEM leukemia, 13.6%; in the assay on MOLT-4 leukemia, 24.4%.
